Experimental findings from PubChem BioAssay (NCI) are described below.

About 83,000 compounds went through this panel and 20% of them were active in at least one assay; those are over-represented in the sample as a whole.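 Percent growth is the endpoint: 0 to 100 indicates growth inhibition (40 means 60% inhibition), 0 means no net growth, and negative values indicate cell death.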 Values without a mark were called inactive. The source made the active and inactive calls.

This assay deals with CCRF-CEM leukemia. Kind of assay: NCI-60 one-dose screen, 48 h (100 = growth as untreated, 0 = no growth, -100 = all killed). The settings on record: 10 µM unless noted. The method, then: Growth inhibition of the CCRF-CEM human tumor cell line is measured as a screen for anti-cancer activity. Cells are grown in 96 well plates and exposed to the test compound for 48 hours. Compounds are tested at a single concentration, which is 10^-5 M for most compounds. The reported endpoint is percent growth (GI% or GIPRCNT), where numbers from 0 - 100% represent growth inhibition, and numbers from -100% - 0 represent cell death. For example, a value of 40 represents 60% growth inhibition. A value of 0 means no net growth occurred over the course of the experiment. A value of -40 indicates 40% of cells at the beginning of the experiment died by the end of the experiment. A value of -100 means all cells are dead at the end of the experiment.
NCI-60 Human Tumor Cell Lines Screen was performed using the standard one-dose NCI protocol, which is described in more detail at https://dtp.cancer.gov/discovery_development/nci-60/default.htm.
Compounds with GIPRCNT values below 10 were considered active. Activity score was based on GIPRCNT using the following formula: […]
Score is 0 for GIPRCNT values of 100 or above, 50 for GIPRCNT values of 0, and 100 for GIPRCNT values of -100.
With `O[C@H]1CO[C@H]2[C@@H]1OC[C@@H]2Oc1ccc(Nc2nc(Nc3ccc(F)c(Cl)c3)ncc2F)cc1Cl`, the growth was 103%. Consider `COc1cc2c(=O)n(CCCn3ccnc3)c3c4cc5c(cc4ccc3c2cc1OC)OCO5`, for which the growth was 3.73% (active). Regarding `N[C@H]1CCC[C@@H]1NCCCCN1C(=O)c2cccc3cccc(c23)C1=O`, the growth was 84.5%. The same measure for `CN=C1C=CC(=C(c2ccc(N(C)C)cc2)c2ccc(N(C)C)cc2)C=C1`: 3.67% (active); for `C[C@@H]1CC[C@@H]2[C@@H]1[C@H](OC(=O)/C=C/c1ccccc1)[C@]1(CCCOCCOCCOCCOC(=O)CCCC[C@@H]3SC[C@@H]4NC(=O)N[C@@H]43)C[C@@H](OC(=O)CO)[C@@]2(C)O1`: 98.2%. Regarding `CCOc1ccc(S(=O)(=O)c2ccc(C)cc2)c2c1no[n+]2[O-]`, the growth is 75.7%.

Consider `O=C1Nc2ccccc2/C1=N/N=C/c1ccsc1`, for which the growth was 101%. The same measure for `O=C1/C(=C/c2ccccc2[N+](=O)[O-])COc2ccc(O)c(O)c21`: -2.4% (active). With `CNCCNc1nc2ccccc2c2c(=O)c3cc(F)ccc3oc12` the figure was 52.4%; with `C=C1C(=O)O[C@H]2[C@H]1CC/C(COC(=O)/C=C\C(=O)NCc1ccc(Cn3c(=O)sn(-c4ccc(Cl)cc4)c3=O)cc1)=C\CC[C@@]1(C)O[C@@H]21`, -22.9% (active); with `CCCCCOC(=O)c1cccc(NC(=O)CN(CC)CC)c1`, 78.6%. The same measure for `CC12CC(C#N)CCC1O2` (stereo not given): 92.4%; for `COc1ccc(-c2cc(-c3cc(OC)ccc3OC)[nH]c(=O)c2C#N)cc1`: 76.9%; for `C[C@@H](C[C@H](CCOCc1cccnc1)c1ccccc1)c1cc2ccccc2o1`: 94.1%. For the compound `Cc1cc(=O)[nH]c(N/N=C/c2cc(Br)ccc2O)n1`, the growth was 22.8%. The same measure for `Cc1cc(Cl)nc(N(CCCNc2ccnc3cc(Cl)ccc23)Cc2ccccn2)n1`: 36.1%; for `COc1ccc(OC)c(/C=C2\COc3ccc(O)cc3C2=O)c1`: 5.83% (active); for `Cn1nnnc1-c1ccc(N)cc1`: 100%. As for `CCCCN1CCN(c2ccc3nc(-c4ccc5nc(-c6cc(OC)c(OC)c(OC)c6)[nH]c5c4)[nH]c3c2)CC1`, the growth was 25.1%. The same measure for `O=C1N/C(=N/O)S/C1=C/c1cn(-c2ccccc2)nc1-c1ccccc1`: 91.6%. With `COc1cc(-c2ccc(N=Nc3c(O)c(C(=O)Nc4ccccc4OC)cc4ccccc34)c(OC)c2)ccc1N=Nc1c(O)c(C(=O)Nc2ccccc2OC)cc2ccccc12` the figure was 9.35% (active); with `COc1cccc(CCC2CCCN(c3cc(C)nc(N)n3)C2)c1` (stereo not given), 25.7%. With `Nc1c(C(=O)c2ccc(Cl)s2)sc2nc3c(cc12)CCCC3` the figure was 99.9%; with `C/C(Cc1ccc(Cl)cc1)=C(/c1ccc(Cl)cc1)c1ccc(OCCN(C)C)cc1`, 39.5%; with `COc1ccc(-c2nc3ccccn3c2/C=C/C(=O)c2cc(OC)c(OC)c(OC)c2)cc1`, 41.7%. Take `O=c1[nH]c(NCc2nnnn2-c2ccc(Br)cc2)nc2sc3c(c12)CCCC3`: the growth is 90.8%. With `Cc1nn(-c2ccccc2)c2c1C(c1ccc([N+](=O)[O-])cc1)C(C#N)=C(N)O2` (stereo not given) the figure was 90.3%; with `C=CCO[C@H]1CO[C@H]2[C@@H]1OC[C@@H]2Oc1ccc(Nc2ccnc(Nc3ccc(O[C@H]4CO[C@H]5[C@@H]4OC[C@@H]5OCC=C)c(Cl)c3)n2)cc1Cl`, -9.75% (active). As for `C=C1C(=O)O[C@H]2[C@H]1CC/C(Cn1cc(CNCCc3c[nH]c4ccccc34)nn1)=C\CC[C@@]1(C)O[C@@H]21`, the growth was 16.4%. On to `Cn1ncc2c(Nc3ccc(Br)cc3)nc(Nc3ccc(Br)cc3)nc21`, for which the growth was 27.8%.

As to `CSc1ccc(Cl)c(C(=O)Nc2sccc2C(N)=O)c1`, the growth was 94.1%. For the compound `CCN(CC)CCNc1ccc(C)c2sc3cc(C)ccc3c(=O)c12`, the growth was 34%. Consider `O=C1CSC(c2ccccc2O)N1c1nnc(Cn2cnnc2)o1` (stereo not given), for which the growth is 23%. `Cc1nc(-c2ccccc2)cc2c(O)c(C(=O)N/N=C/c3ccc(N(C)C)cc3)[nH]c(=O)c12`: the growth was 96.7%. `NC(=O)c1c(NC(=O)c2ccc(C(F)(F)F)cc2Cl)sc2c1CCC(=O)C2`: the growth is -1.78% (active).

Take `CC(=O)c1sc(-c2ccccc2)cc1N`: the growth was 96.6%. As to `C[C@@H]1C(=O)N(C[C@H](Cc2ccccc2)NC(=O)OCc2ccccc2)[C@]1(Cc1ccccc1)C(=O)OC(C)(C)C`, the growth was 72.2%. With `CC(C)(C)c1ccc(C(=O)Nc2sc3c(c2C(N)=O)CCC(=O)C3)cc1` the figure was 1.49% (active). The same measure for `CN(C)c1ccc(C#Cc2c(F)cccc2Cl)cc1`: 88.6%. `CN(C)c1ccc(-c2cc(-c3ccc(Nc4nc(Nc5ccccc5)nc(Nc5ccc(Cl)cc5)n4)cc3)nc(N)n2)cc1`: the growth was 5.11% (active).
